From PubChem
Mtb FBA inh – Mtb fructose-bisphosphate aldolase inhibition; P9WQA3; purified M. tuberculosis FBA, fluorescence read-out; inhibition, % at 1 µM; hit rate 2.3% among 360,000; AID 588726; in the data active means inhibition above about 27%;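 further: 0% = vehicle and 100% = reference inhibitor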
Rv3671c inh – inhibitors of M. tuberculosis serine protease Rv3671c; inhibition, % at 5.96 µM; P9WHR9; hit rate 0.048% among 320,000; AID 2606; in the data active means inhibition above about 38%;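 further: extracellular domain of Rv3671c used as enzyme; 0% = enzyme with DMSO and 100% = no enzyme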
Target sequence (P9WHR9 whole entry, looked up, the tested form may be a part): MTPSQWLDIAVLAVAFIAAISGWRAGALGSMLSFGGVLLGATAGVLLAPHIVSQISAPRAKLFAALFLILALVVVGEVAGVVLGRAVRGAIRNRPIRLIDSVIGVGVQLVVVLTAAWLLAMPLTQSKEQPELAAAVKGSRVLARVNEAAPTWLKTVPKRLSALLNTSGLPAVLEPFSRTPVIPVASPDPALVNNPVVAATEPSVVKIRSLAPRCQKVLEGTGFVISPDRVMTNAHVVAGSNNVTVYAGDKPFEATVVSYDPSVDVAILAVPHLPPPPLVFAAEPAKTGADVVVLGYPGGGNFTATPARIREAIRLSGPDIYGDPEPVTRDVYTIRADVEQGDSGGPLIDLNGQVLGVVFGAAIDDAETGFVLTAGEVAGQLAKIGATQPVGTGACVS
Mtb betalactam – beta-lactam sensitization of Mtb H37Rv; M. tuberculosis H37Rv growth with meropenem, percent inhibition; inhibition, % at 25 µM; hit rate 0.27% among 330,000; call rule not given here;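 further: growth measured after seven days incubation then overnight dye step; 0% = bacteria only wells and 100% = bacteria with antibiotic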
Mtb UGM inh – blocks M. tuberculosis UGM enzyme; purified UGM, fluorescence polarization probe displacement; inhibition, % at 10 µM; hit rate 0.06% among 320,000; in the data active means inhibition above about 10%, passing the limit was not always enough
GDH-TPI counter – counter-screen for M. tuberculosis FBA inhibitors: GDH-TPI coupled enzymes. GDH-TPI coupled enzyme counterscreen, NADH absorbance. inhibition, % at 4.8 µM. hit rate 1.2% among 360,000; in the data active means inhibition above about 30%;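 further: 0% = DMSO wells and 100% = wells lacking the enzyme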
RecA intein inh – blocks M. tuberculosis RecA intein splicing | cell-free RecA intein splicing, fluorescence | inhibition, % (no concentration beside the values) | hit rate 0.75% among 290,000 | AID 2221 | P9WHJ3; in the data active means inhibition above about 30%;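 further: 0% = vehicle wells and 100% = reference inhibitor control wells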
Starred values were filed as active, the others as inactive; i = inactive; ? = inconclusive; · = no result shown; + = active, no number. Shown are actives, neighbours in structure and some others; about 4% of the full set was active somewhere.

SMILES | Mtb FBA inh | Rv3671c inh | Mtb betalactam | Mtb UGM inh | GDH-TPI counter | RecA intein inh
Cc1cc2[nH]c(=O)c(=O)[nH]c2cc1S(=O)(=O)NCc1ccc(Cl)cc1 | 48* | 5 | ? | -1 | 24 | 2
CC(C)(C)c1nc2ccc(Cl)cn2c1CC1CCCCC1 | 2 | · | · | · | · | ·
Cn1c(=O)c2cc(NC(=O)CCc3cccnc3)ccc2n1Cc1ccc(F)cc1 | 175* | · | · | · | 8 | ·
Cc1c(OCC(=O)N2CCC(C(=O)NCCCC(=O)O)CC2)ccc2c1oc(=O)c1ccccc12 | 133* | -8 | 0 | 3 | 5 | -2
COc1ccc(CCNS(=O)(=O)c2ccc(-c3ccc(=O)[nH]n3)o2)cc1OC | 5 | 3 | -2 | -4 | 3 | -5
CC1=NN(c2ccccc2)C(=O)/C1=C/c1c(O)[nH]c(=O)[nH]c1=O | -3 | -75 | 8 | -1 | 1 | 43*
O=C1COc2ccc(S(=O)(=O)N3CCCCC3)cc2N1 | 0 | 0 | 5 | -1 | 6 | -2
COc1ccc(/C=C/C(=O)Nc2cc(S(=O)(=O)N3CCOCC3)ccc2OC)cc1 | -3 | -4 | -5 | 1 | 31* | ·
CN(C)c1ccc(C(=O)c2ccccc2C(=O)O)c(O)c1 | 2 | 8 | 10 | -3 | 41* | 1
COc1ccc(C2CC(c3ccc(Br)cc3)Nc3nc(N)nn32)cc1 (stereo not drawn) | 2 | -2 | -3 | 1 | 0 | ·
O=C(NC1CC1)c1cccc(S(=O)(=O)Nc2ccccc2F)c1 | 1 | -1 | -9 | -2 | 3 | -1
CCn1c(C)cc2c(c1=O)C(c1ccc3c(c1)OCO3)C(C#N)=C(N)O2 (stereo not drawn) | 6 | -4 | · | 1 | 11 | 0
CC(C)CCNC(=O)c1c(N)n(CC2CCCO2)c2nc3ccccc3nc12 (stereo not drawn) | 19 | -44 | 38 | -4 | 12 | -77
CCOc1ccc(NC(=O)C2CCCN(C(=O)NCc3ccccc3)C2)cc1 (stereo not drawn) | -4 | 9 | -2 | 3 | -5 | 2
O=C(O)/C=C\C(=O)Nc1ccc(Oc2ccccc2)cc1 | -3 | -3 | 53 | 3 | 0 | ·
Cc1ccc(S(=O)(=O)/N=C2\C(=O)c3ccccc3C([O-])=C2n2cc[n+](CCC(C)C)c2)cc1 | -8 | -30 | -9 | 1 | -3 | 13
COCCCNC(=S)N(CCCO)Cc1cc2cc3c(cc2[nH]c1=O)OCCO3 | 16 | -6 | 1 | 2 | 24 | 0
C/C(=N\NC(=O)c1ccc(N/N=C(\C)c2ccncc2)cc1)c1ccncc1 | -4 | 0 | 36 | 2 | 31* | -3
O=C(N/C(=C/c1cccs1)c1nc2ccccc2[nH]1)c1ccccc1 | -1 | 5 | -2 | 0 | 33* | 0
Cc1cc(C)c2c(N)c(C(=O)N3CCCCCC3)sc2n1 | 2 | 1 | 4 | 1 | 2 | -8
O=c1oc2c(CN3CCOCC3)c(O)ccc2c2c1CCC2 | + | 1 | -5 | 0 | 0 | ·
CN1CCN(c2ccc(C=O)cc2)CC1 | -3 | 7 | -9 | 4 | 37* | 1
CCn1nc2cc(C(=O)NCc3cc(C(F)(F)F)cc(C(F)(F)F)c3)ccc2c1OC | 39* | 3 | 4 | 0 | 1 | 1
Cc1c(OC(=O)CNC(=O)OC(C)(C)C)ccc2c3c(c(=O)oc12)CCC3 | 122* | -10 | -12 | 1 | 5 | -16
COC(=O)c1cc(Sc2cccc(Cl)c2Cl)ccn1 | 3 | 0 | 95 | 0 | 5 | 7
SMILES | Mtb FBA inh | Rv3671c inh | Mtb betalactam | Mtb UGM inh | GDH-TPI counter | RecA intein inh
COc1ccc(C2(C(=O)NCCc3ccccc3)CCCC2)cc1OC | -2 | -11 | 6 | 3 | -14 | 1
O=C(CCCN1C(=O)/C(=C/c2cccs2)SC1=S)NNC(=O)c1cccnc1 | 3 | -25 | -5 | 1 | 33* | -3
COc1ccccc1S(=O)(=O)Cc1ccc(C(=O)NCC(OC)OC)o1 | -1 | -1 | 0 | -2 | 0 | -2
CCOC(=O)c1sc(NS(=O)(=O)c2ccccc2)nc1C | -2 | 7 | 0 | 2 | 9 | -1
CCOc1cc(/C=N/NC(=O)N/N=C/c2ccc(O)c(OCC)c2)ccc1O | · | -2 | 6 | 1 | · | -1
Cc1nc2ccccn2c1C(=O)NCCCN1CCOCC1 | 2 | 3 | -7 | 3 | 6 | 1
Cc1cccc(N=Cc2c(O)n(-c3ccccc3C)c(=O)[nH]c2=O)c1 | -2 | -4 | 2 | 0 | 48* | -3
CCOC(=O)Cc1cc(=O)n2[nH]cc(-c3cccc(Br)c3)c2n1 | 26 | -15 | -10 | -3 | 8 | 1
Cc1c2c(n3c(nc4ccccc43)c1C#N)N(CCN1CCOCC1)CC2 | + | -1 | 14 | 2 | 10 | -205
CC1(C)CC(=O)C(C=Nc2ccc3[nH]ncc3c2)=C(O)C1 | 7 | -4 | 8 | -1 | 36* | 11
COC(=O)COc1ccc(S(=O)(=O)Nc2cc([N+](=O)[O-])ccc2C)cc1 | -5 | 4 | 5 | -2 | 0 | 1
Cc1c(C(=O)Nc2cccc(Cl)c2)c2ccccn2c1CCc1ccncc1 | 26 | · | · | · | 23 | ·
Cc1ccc(/C=N/Nc2nc3ccccc3s2)o1 | -4 | 0 | 89 | -1 | 56* | -2
Cc1cc2nc(N3CCN(C(=O)c4cccs4)CC3)sc2cc1C | 0 | 2 | -3 | -1 | -5 | 0
COc1cc(C(=O)Nc2cccc(-c3cn4cccnc4n3)c2)cc(OC)c1OC | + | -14 | · | -2 | 8 | 4
CCCCNC1=CC(=O)C(NCCCC)=CC1=O | -3 | · | · | · | 26 | ·
COc1ccccc1/C=C/C=N/n1c(-c2n[nH]c3c2CCC3)n[nH]c1=S | 6 | -5 | -12 | -3 | 33* | ·
Oc1ccc(Cl)cc1CN1CCN(Cc2ccccc2)CC1 | -12 | -2 | 2 | -3 | 63* | 0
CCCCCn1c(-c2ccco2)nc2nc3ccccc3nc21 | + | -10 | 40 | -1 | 6 | -47
COc1ccccc1C(=O)NC(=O)COC(=O)CNC(=O)c1ccccc1 | -2 | -4 | -2 | 1 | 16 | -2
COC1=CC(=O)[C@]2(C=C1OC)OC[C@@H]1Oc3c(ccc4c3C=CC(C)(C)O4)C(=O)[C@@H]12 | · | 5 | 5 | -1 | · | ·
O=C(Nc1ccc(C(=O)O)cc1)/C(=C\c1ccco1)NC(=O)c1ccc(Br)cc1 | -1 | · | · | · | 40* | ·
COc1ccc(-c2nc(C#N)c(N3CCc4ccccc4C3)o2)cc1OC | 150* | 4 | 98 | 0 | 41* | -2
CCOc1cc(/C=N/NC(=O)c2ccccc2OCc2ccc(F)cc2)ccc1O | 6 | 1 | -5 | -3 | 41* | ·
CC1CC(C)CN(C(=O)c2ccc3c(c2)N(Cc2ccccc2)CCS3)C1 (stereo not drawn) | 10 | 9 | -7 | 3 | 8 | 35*
SMILES | Mtb FBA inh | Rv3671c inh | Mtb betalactam | Mtb UGM inh | GDH-TPI counter | RecA intein inh
COc1ccc(C(=O)N/C(=C\c2cn(C)c3ccccc23)C(=O)NCCN2CCOCC2)cc1OC | 3 | -2 | -1 | 0 | 44* | 0
COc1ccc(Cc2nnc(N/N=C/c3ccc(N(C)C)cc3)[nH]c2=O)cc1OC | -2 | 5 | -2 | -1 | 78* | -1
C/C(=N\NC(=O)c1ccc2c(c1)OCO2)c1ccc(O)cc1 | -1 | -4 | -1 | -4 | 33* | 1
Cc1c(Cl)cccc1-c1ccc(/C=N/n2cnnc2)o1 | 2 | -3 | 54 | 1 | 33* | 5
COc1ccc2oc(=O)c(C(=O)Oc3ccc(NC(C)=O)cc3)cc2c1 | 31* | 13 | 9 | 2 | 18 | -10
O=C(O)CNS(=O)(=O)c1cccc(Cl)c1 | 0 | 6 | 51 | 2 | 18 | 0
